Source: PubChem BioAssay (National Center for Advancing Translational Sciences (NCATS))
Rows were chosen to be rich in hits. Some 6% of all compounds tested hit in one or more screens of this group.
Pol III holo inh – inhibitors of bacterial DNA polymerase III holoenzyme; reconstituted DNA polymerase III holoenzyme replication, biochemical; Potency, µM (series often up to 57.1 µM); 0.25% of 71,000 active; AID 603
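Reconstituted *E. coli* holoenzyme (0.35 nM Pol III, 1 nM beta, 154 nM SSB, 2 nM primase) was preincubated with compound for 15 min at RT. Synthesis on 1.4 nM ssM13Gori ran 35 min, then was stopped with PicoGreen/EDTA and read as dsDNA fluorescence.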
FLuc inh – blocks Photinus pyralis firefly luciferase activity | purified firefly luciferase, luminescence, 8 min | Potency, µM (series often up to 57.1 µM), hits mostly inhibitors | 2.2% of 72,000 active | AID 411; further: nearly all actives have a fitted effect of over 40% in size
Target sequence (P08659 whole entry, looked up): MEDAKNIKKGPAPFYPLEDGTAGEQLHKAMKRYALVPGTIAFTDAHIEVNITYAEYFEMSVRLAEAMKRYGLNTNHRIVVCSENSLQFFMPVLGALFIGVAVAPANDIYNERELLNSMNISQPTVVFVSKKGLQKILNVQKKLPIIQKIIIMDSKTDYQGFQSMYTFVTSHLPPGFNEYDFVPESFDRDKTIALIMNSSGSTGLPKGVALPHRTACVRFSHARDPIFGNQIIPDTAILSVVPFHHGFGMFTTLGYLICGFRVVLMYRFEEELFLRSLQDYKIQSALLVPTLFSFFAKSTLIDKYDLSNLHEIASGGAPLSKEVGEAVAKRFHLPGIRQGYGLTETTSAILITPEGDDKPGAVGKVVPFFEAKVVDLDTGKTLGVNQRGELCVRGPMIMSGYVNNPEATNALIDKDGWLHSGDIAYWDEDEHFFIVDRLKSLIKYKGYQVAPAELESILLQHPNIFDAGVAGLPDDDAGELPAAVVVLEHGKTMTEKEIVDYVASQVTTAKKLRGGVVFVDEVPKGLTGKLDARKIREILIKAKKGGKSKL
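Luminescence read-out after 8 min at room temperature; enzyme reaction used luciferin plus 10 uM ATP (linear range) in imidazole buffer pH 7.2 with KCl, MgCl2, Tween 20 and BSA. Each sample was run as a titration.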
ALOX15 inhib – blocks human 15-lipoxygenase activity | P16050 | purified 15hLO-1, xylenol orange hydroperoxide absorbance | Potency, µM (titrated, usually from 57.1 µM), hits mostly inhibitors | 1.4% of 74,000 active | AID 887; further: nearly all actives have a fitted effect of over 55% in size
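Compounds were preincubated 15 min at room temperature with 40 nM purified human enzyme (25 mM Hepes pH 7.5, 0.01% Triton X-100); 50 uM arachidonic acid reacted 6 min. Fe-xylenol orange detection, 30 min, absorbance ratio 573/405 nm.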
Tau filament bind – binds recombinant human tau filaments; P10636; recombinant tau filaments, thioflavin S fluorescence, 15 h; filaments grown with octadecylsulfate alongside compound; Potency, µM (titrated, usually from 57.1 µM); 2% of 71,000 active; AID 596;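 further: actives lower thioflavin S fluorescence by blocking filaments or displacing dye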
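ThS-based fibril read: tau 1 uM final, inducer ODS 30 uM final, 37 C for 15 h, ex 450/em 510 nm.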
PK Bst – modulators of Bacillus stearothermophilus pyruvate kinase | purified pyruvate kinase, luminescence ATP production; ribose 5-phosphate activator present at AC10 | Potency, µM | 1.2% of 51,000 active | AID 361; in the data active means potency below about 11 µM; inconclusive means mostly about 12 µM to 25 µM;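 the screen sought inhibitors and activators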
ERK AVP block – blocks ERK signaling stimulated by vasopressin. HEK293-V1b, vasopressin-stimulated pERK AlphaScreen. 0.99% of 72,000 active. AID 995. Potency, µM (doses to about 57.5 µM), actives largely listed as inhibitors; further: nearly all actives have a fitted effect of over 55% in size
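V1b-HEK293 cells; cpd 30 min 37C; 25 nM vasopressin 5 min; lyse 10 min; AlphaScreen beads 5 hr RT. Normalized to DMSO basal and 25 nM vasopressin; AC50 by Hill fit.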
Numbers stand for hits; - = inactive; ? = inconclusive; . = no result shown; ! = not confirmed by another sample; [ ] = remark or other dose. Unless noted, the call rests on the fitted dose curve; in most records, active means well fitted curve in the direction sought with a large enough effect; inconclusive means small, poorly fitted or top-dose-only effect, or another doubt; inactive means no such curve, though single readings can be large; an effect the other way counts as inactive or inconclusive.

SMILES	Pol III holo inh	FLuc inh	ALOX15 inhib	Tau filament bind	PK Bst	ERK AVP block
CC(=O)N1CCC2(CCCN(C(=O)Nc3cccc(C#N)c3)C2)CC1	-	-[11.4 µM]	-	-	.	-
CCN1CCN(c2cc(C)c3cc(NC(=O)c4ccc(Br)o4)ccc3n2)CC1	-	-	-	-	-	-
CCCCCCCCCCCCCCC(C(=O)O)C(O)(CC(=O)OC)C(=O)O (configuration not stated)	.	.	-	.	.	-
c1ccc2c[n+](CCCC[n+]3ccc4ccccc4c3)ccc2c1	-[11.4 µM]	-[11.4 µM]	-[11.4 µM]	3.2µM	.	-[11.5 µM]
CC(C)(C)n1ncc2c(=O)n(Cc3ccc(Cl)cc3Cl)cnc21	-	-	-	-	2.9	?
C[C@@H](CN1c2ccccc2Sc2ccccc21)N(C)C	-	-	15.8µM!	12.6µM!	.	-
CSCCC=O	-	.	-	-	.	-
Nc1ncnc2c1c(-c1ccc(Oc3ccccc3)cc1)cn2C1CCCC1	-	-	-	-	.	7.94µM
COc1ccc(-c2cc(N3CCCC3)n3ncnc3n2)cc1	-	-	-	-	9.2	-
Nc1cc(-c2ccccc2)ccc1O	-	?	7.9µM	25µM	.	-
c1ccc(-c2noc(-c3ccc4ccccc4c3)n2)cc1	-	1.3µM	-	-	3.7	-
COc1ccc(OC)c(N2C(=O)[C@@H]3C(c4ccccc4Cl)=NO[C@@H]3C2=O)c1	31.6µM	-	-	?	-	-
CN(C)CCCCNC(=O)c1ccc(-n2c(=O)c(=O)[nH]c3ccccc32)cc1	.	.	-	.	.	.
N#CNC(N)=Nc1ccc(Cl)cc1	-[11.4 µM]	-[11.4 µM]	-[11.4 µM]	-[11.4 µM]	.	-[11.5 µM]
COc1ccc2[nH]cc(CCNc3ncncc3-c3ccc(N(C)C)cc3)c2c1	-	-[2.29 µM]	-	25.1µM	.	?
CS(=O)(=O)Nc1cccc(-c2nccc(-n3ccnc3)n2)c1	-	-[2.29 µM]	20µM	-	.	-
CC(C)(C)C(=O)c1sc(Nc2ccccc2)nc1N	-	12.6µM	-	-	?	-
CN(C(=O)c1ccco1)c1nnc(C23CC4CC(CC(C4)C2)C3)s1	-	20µM	?	-	.	.
CCc1nc2sc3c(c2c(=O)n1N)CCC3	-	-	-	-	-	?
Fc1ccc(Nc2nc(-c3ccoc3)nc3ccccc23)cc1	-	-[2.29 µM]	-	13µM	.	-
NC(Cc1ccccc1)=NCC(=O)O	-[11.4 µM]	-[11.4 µM]	-[11.4 µM]	-[11.4 µM]	.	-[11.5 µM]
Oc1cc2c(cc1O)C1c3ccc(O)c(O)c3OCC1(O)C2 (configuration not stated)	.	.	5.01µM	.	.	?
CNC1=C(Br)C(=O)c2ccncc2C1=O	-	.	-	16µM	.	?
CC(=O)c1c(O)c(C)c(O)c2c1OC1=CC(=O)[C@H](C(C)=O)C(=O)[C@]12C	-	-[11.4 µM]	.	?	.	.
CO[C@H]1COC(=O)C/C=C\[C@H](C)[C@@H](OC)COC(=O)[C@@H](C)NC(=O)C/C=C\[C@@H]1C	.	-[11.4 µM]	-[11.4 µM]	.	.	-[11.5 µM]
SMILES	Pol III holo inh	FLuc inh	ALOX15 inhib	Tau filament bind	PK Bst	ERK AVP block
CC(=O)[C@@H]1[C@H]2[C@H](C(=O)[C@H]3OC[C@@H]2O3)[C@H]2C=Cc3ccccc3N21	.	.	-	.	.	?
CC(=O)N1CCC2(CC1)CN(C(c1ccccc1)c1ccccc1)C2	-	-[11.4 µM]	-	-	.	-
COc1ccccc1N1CCN(S(=O)(=O)c2ccccc2)CC1	-	-	-	-	?	-
CC(C)(C)n1ncc2c(=O)n(CC(=O)NCc3ccccc3)cnc21	-	20µM	-	-	.	-
COCCNc1ncncc1-c1ccccc1OC	-	-[2.29 µM]	-	-	.	-
COc1ccc(S(=O)(=O)Nc2ccc3c(c2)OCO3)cc1C(=O)O	.	.	-	.	.	.
CCN1C(=S)SC(=O)C1=C1C=C(C)N(Cc2ccco2)C(C)=C1	-	10µM	-	-	.	-
COc1ccccc1-c1nc(NC2CC2)c2ccccc2n1	-	-[2.29 µM]	-	16µM	.	-
CC(=O)N[C@@H](CC(=O)O)C(=O)N[C@@H](CCC(=O)O)C(=O)O	20µM!	-	-	-	.	-
N#C/C(=C\c1ccc(O)c(O)c1)S(=O)(=O)c1ccccc1	-	-	3.98µM	-	-	-
COc1ccccc1-c1nn2c(-c3ccco3)nnc2s1	.	-	.	.	8.25	.
COc1ccc(NC(=O)C2CCCN(S(=O)(=O)c3cccc4nonc34)C2)c(OC)c1 (configuration not stated)	-	-	?	-	-	-
COC(=O)N1[C@H](C)C=C[C@]1(Cc1ccccc1)C(=O)NCc1ccccn1	-	.	?	-	.	-
O=c1[nH]c2[nH]c(=S)[nH]c(=S)c2[nH]1	-[11.4 µM]	-[11.4 µM]	?	-[11.4 µM]	.	-[11.5 µM]
c1ccc(OCc2nnc3sc(-c4cccs4)nn23)cc1	-	-	?	-	-	-
C[C@@H]1O[C@@H](O)[C@@H](O)[C@H](O)[C@H]1O	-[11.4 µM]	-[11.4 µM]	-[11.4 µM]	-[11.4 µM]	.	-[11.5 µM]
CN(C)S(=O)(=O)c1ccc2c(c1)c(=O)c(C(=O)NCCCN1CCCCCC1)cn2C	-	-	?	-	.	16µM
COc1ccc2c(c1)N(CC[C@H]1CCCCN1C)c1ccccc1S2	-[11.4 µM]	-[11.4 µM]	-[11.4 µM]	2.51µM	.	-[11.5 µM]
CCN(CC)COC(=S)S	-[11.4 µM]	-[11.4 µM]	-[11.4 µM]	-[11.4 µM]	.	-[11.5 µM]
COc1ccc2nc3c(cc2c1)Cc1ccccc1-3	-	.	.	?	.	31.6µM
O=c1c2ccccc2nc2n1CCC2	-	-	3.16µM	-	-	-
Nc1cccc(S(=O)(=O)O)c1	-	.	-	-	.	-
N/C(=N\O)c1cn([C@@H]2O[C@@H](CO)[C@H](O)[C@@H]2O)c2ncnc(NO)c12	-[11.4 µM]	-[11.4 µM]	-[11.4 µM]	-[11.4 µM]	.	-[11.5 µM]
COc1ccc2nc(-c3ccccc3)[nH]c2c1	-	6.3µM	-	-	6	-
C/C(=N/NS(=O)(=O)c1ccc(C)cc1)P(=O)(O)O	-[11.4 µM]	-[11.4 µM]	-[11.4 µM]	-[11.4 µM]	.	-[11.5 µM]
SMILES	Pol III holo inh	FLuc inh	ALOX15 inhib	Tau filament bind	PK Bst	ERK AVP block
Cc1cc(N2CCCCC2)n2ncc(-c3ccccc3)c2n1	-	3.98µM	-	-	3.43	-
CCNC(=O)c1cc2c(=O)n3cccc(C)c3nc2n(Cc2ccc(C)cc2)c1=N	-	-	-	1.6µM	-	-
Clc1ccc(-c2nnc(NC3=NCCCCC3)o2)cc1	-	2.5µM	-	-	6.4	-
Fc1ccc(Nc2ccnc(-c3ccc4c(c3)OCO4)n2)cc1	-	-[2.29 µM]	?	-	.	?
N#CC(C(=O)OC1CCCCC1)c1nc2ccccc2nc1N1CCCCC1 (configuration not stated)	-	-	-	-	-	-
O=S(=O)(NCCN1CCCC1)c1cccc2cccnc12	-	-	10µM	?	.	.
N=C1C=CC=C2C1=NC1(CCCCC1)N2O	-	-	-	15.8µM	.	?
CN(C)CC[C@@H](C(=O)C(C)(C)C)c1ccccn1	-[11.4 µM]	-[11.4 µM]	-[11.4 µM]	-[11.4 µM]	.	-[11.5 µM]
CCCCOC(=O)C(C#N)c1nc2ccccc2nc1N1CCOCC1 (configuration not stated)	-	-	-	4µM	-	-
CCCCCCSC1=C(C#N)C(c2ccc(O)cc2)CC(=O)N1 (configuration not stated)	-	-	20µM	-	-	15.8µM
CC(=O)c1sc2ccccc2c1OC(=O)c1ccco1	-	-	-	-	.	-
Nc1ncnc2c1ncn2[C@@H]1O[C@@H](COP(=O)(O)OP(=O)(O)OP(=O)(O)OP(=O)(O)OC[C@@H]2O[C@@H](n3cnc4c(N)ncnc43)[C@@H](O)[C@H]2O)[C@H](O)[C@@H]1O	-	-	-	-	.	-
